PubChem BioAssay (NCATS)
Results filed as inconclusive are left out. Activity calls are given as the source filed them. Calls follow the shape of the dose curve; as a rule, active = well fitted curve in the direction sought with a large enough effect; inconclusive = small, poorly fitted or top-dose-only effect, or another doubt; inactive = no such curve, though single readings can be large; an effect the other way counts as inactive or inconclusive.

Legend:
[1] = Quantitative highthroughput screen to assess conditional lethalithy of NOMO1 cells grown in RPMI1640 with untreated serum (RPMI+s) (AID 1963876); also: nearly all actives have a fitted effect of over 35% in size; also: potency is read from the fitted curve at half-maximal effect;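 as to viability: 100% = DMSO wells and 0% = empty wells without cells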
How it was run: (§1)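 Each medium arm—HPLM with 10% dialyzed FBS, or RPMI1640 with 5 mM glucose and 10% untreated or dialyzed FBS—was screened against an 11-point, 3-fold compound titration for 48 h at 37 °C, with CellTiter-Glo luminescence as endpoint.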

[2] = Quantitative highthroughput screen to assess conditional lethalithy of NOMO1 cells grown in RPMI1640 with dialyzed fetal bovine serum (RPMI+ds) (AID 1963877); also: nearly all actives have a fitted effect of over 30% in size; also: potency is read from the fitted curve at half-maximal effect;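 as to viability: series mostly up to about 46 µM; 100% = DMSO control wells and 0% = empty wells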
How it was run: as §1

[3] = Quantitative highthroughput screen to assess conditional lethalithy of NOMO1 cells grown in Human Plasma-Like Medium with dialyzed fetal bovine serum (HPLM+ds) (AID 1963878); also: nearly all actives have a fitted effect of over 35% in size; also: potency is read from the fitted curve at half-maximal effect;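 as to viability: 100% = DMSO wells and 0% = empty wells on each plate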
How it was run: as §1

[4] = Quantitative highthroughput screen to assess conditional lethalithy of P12 Ichikawa cells grown in Human Plasma-Like Medium with dialyzed fetal bovine serum (HPLM+ds) (AID 1963879); conditions: Potency: viability; also: nearly all actives have a fitted effect of over 35% in size; also: potency is read from the fitted curve at half-maximal effect; as to viability: series mostly up to about 46 µM
How it was run: as §1

[5] = Quantitative highthroughput screen to assess conditional lethalithy of P12 Ichikawa cells grown in RPMI1640 with dialyzed fetal bovine serum (RPMI+ds) (AID 1963880); conditions: Potency: P12-Ichikawa viability; also: nearly all actives have a fitted effect of over 35% in size; also: potency is read from the fitted curve at half-maximal effect;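 as to viability: 100% = DMSO wells and 0% = empty wells on each plate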
How it was run: as §1

[6] = Quantitative highthroughput screen to assess conditional lethalithy of P12 Ichikawa cells grown in RPMI1640 with untreated serum (RPMI+s) (AID 1963881); conditions: Potency: viability; also: nearly all actives have a fitted effect of over 35% in size; also: potency is read from the fitted curve at half-maximal effect;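 as to viability: series mostly up to about 46 µM; 100% = DMSO wells and 0% = empty wells without cells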
How it was run: as §1

[7] = Quantitative highthroughput screen to assess conditional lethalithy of SEM cells grown in Human Plasma-Like Medium with dialyzed fetal bovine serum (HPLM+ds) (AID 1963882)
How it was run: as §1

[8] = Quantitative highthroughput screen to assess conditional lethalithy of SEM cells grown in RPMI1640 with unreated serum (RPMI+s) (AID 1963883); also: nearly all actives have a fitted effect of over 35% in size; also: potency is read from the fitted curve at half-maximal effect;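 as to viability: 100% = DMSO wells and 0% = empty wells without cells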
How it was run: as §1

[9] = Quantitative highthroughput screen to assess conditional lethalithy of SEM cells grown in RPMI1640 with dialyzed fetal bovine serum (RPMI+ds) (AID 1963884); also: nearly all actives have a fitted effect of over 35% in size; also: potency is read from the fitted curve at half-maximal effect;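 as to viability: series mostly up to about 46 µM; 100% = DMSO control wells and 0% = empty wells without cells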
How it was run: as §1

[10] = Cellular viability qHTS for adrenocortical cancer (ACC) cell line SW-13 (AID 1963989); conditions: SW-13 ACC cells viability, CellTiter-Glo, 48 h; activity (max response): stronger effect = lower value;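 also: cells grown in serum-free medium with ITS supplement; % is scaled to controls: 0 for no effect and ±100 for the full control effect; nearly all actives have a fitted effect of over 65% in size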
How it was run: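 Compound titrations (up to 46 uM final, in DMSO) were applied to SW-13 cells for 48 h at 37C/5% CO2. Reading used CellTiter-Glo after 20 min at room temperature; fitted curves yielded IC50 and efficacy.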

[11] = Cellular viability qHTS for adrenocortical cancer (ACC) cell line NCI-H295R (AID 1963990); also: nearly all actives have a fitted effect of over 60% in size; also: potency is read from the fitted curve at half-maximal effect
How it was run: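 Readout: CellTiter-Glo luminescence, 20 min RT. Exposure: 48 h, 37C/5% CO2. Cells: NCI-H295R, ITS-DMEM serum-free. Range: up to 46 uM. Analysis: 4PL fit, IC50 plus efficacy.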

COc1cccc(Nc2c(C(N)=O)cnc3c(C)cc(S(=O)(=O)c4cccc(C(=O)N(C)C)c4)cc23)c1
inactive: Potency [1] | Potency [2] | Potency [3] | Potency [4] | Potency [5] | Potency [6] | Potency [7] | Potency [8] | Potency [9] | activity (max response) [10] 11.8% | Potency [11]

COC(=O)[C@@H]1CC2=CC(=O)CC[C@]2(C)[C@@]23O[C@@H]2C[C@@]2(C)[C@H](CC[C@@]24CCC(=O)O4)[C@@H]13
inactive: Potency [1] | Potency [2] | Potency [3] | Potency [4] | Potency [5] | Potency [7] | Potency [8] | Potency [9]

CC(=O)[C@H]1CC[C@H]2[C@@H]3CCC4=CC(=O)CC[C@]4(C)[C@H]3CC[C@]12C
inactive: Potency [1] | Potency [2] | Potency [3] | Potency [4] | Potency [5] | Potency [7] | Potency [8]

O=C(C=CC=Cc1ccc2c(c1)OCO2)N1CCCCC1
inactive: Potency [1] | Potency [2] | Potency [3] | Potency [4] | Potency [5] | Potency [6] | Potency [7] | Potency [9]

COC(=O)C1=C(C)NC(C)=C(C(=O)OC(C)C)C1c1cccc2nonc12 (centres undefined)
inactive: Potency [1] | Potency [2] | Potency [3] | Potency [4] | Potency [5] | Potency [6] | Potency [7] | Potency [9] | activity (max response) [10] 6.25%

Cc1ccc2c(c1)C(=O)[C@]1(O)CCN(c3ccccc3)C1=N2
inactive: Potency [1] | Potency [2] | Potency [3] | Potency [4] | Potency [5] | Potency [6] | Potency [8] | Potency [9] | Potency [11]

OC1CCC(Nc2ncc3nc(Nc4c(F)cc(F)cc4F)n([C@@H]4CCOC4)c3n2)CC1 (some centres undefined)
inactive: Potency [1] | Potency [2] | Potency [3] | Potency [4] | Potency [5] | Potency [6] | Potency [7] | Potency [11]

OC(CN1CCN(c2cccc(Cl)c2)CC1)C(c1ccccc1)c1ccccc1 (centres undefined)
active: Potency [1] 935 nM | Potency [2] 1050 nM | Potency [3] 148 nM | Potency [4] 132 nM | Potency [5] 743 nM | Potency [6] 935 nM | Potency [8] 148 nM | Potency [9] 166 nM

N[C@@H](Cc1c[nH]c2ccc(O)cc12)C(=O)O
inactive: Potency [1] | Potency [2] | Potency [3] | Potency [4] | Potency [5] | Potency [6] | Potency [7] | Potency [11]

O=C(NC[C@H](O)CN1CCc2ccccc2C1)c1cc(NC2COC2)ncn1
inactive: Potency [1] | Potency [2] | Potency [3] | Potency [4] | Potency [5] | Potency [6] | activity (max response) [10] -16.9% | Potency [11]

CCCCCCCCCCCCCCCC(=O)OC[C@@H](NC(=O)C(Cl)Cl)[C@H](O)c1ccc([N+](=O)[O-])cc1
inactive: Potency [1] | Potency [2] | Potency [3] | Potency [4] | Potency [5] | Potency [6] | Potency [8] | Potency [9]

Cc1ccc2c(c1)c1c(n2CCc2ccc(C)nc2)CCN(C)C1
inactive: Potency [1] | Potency [2] | Potency [3] | Potency [4] | Potency [5] | Potency [7] | Potency [8] | Potency [9]

CCc1cnn2c(NCc3ccc[n+]([O-])c3)cc(N3CCCC[C@@H]3CCO)nc12
active: Potency [1] 118 nM | Potency [2] 93.5 nM | Potency [3] 105 nM | Potency [4] 118 nM | Potency [5] 118 nM | Potency [6] 118 nM | Potency [8] 59 nM | Potency [9] 59 nM

CCC(C)(C)c1ccc(CC(C)CN2C[C@@H](C)O[C@@H](C)C2)cc1 (some centres undefined)
active: Potency [11] 18400 nM
inactive: Potency [1] | Potency [2] | Potency [3] | Potency [4] | Potency [5] | Potency [6] | Potency [7] | Potency [9]

CC[C@H]1OC(=O)[C@H](C)[C@@H](O[C@H]2C[C@@](C)(OC)[C@@H](O)[C@H](C)O2)[C@H](C)[C@@H](O[C@@H]2O[C@H](C)C[C@H](N(C)C)[C@@H]2O)[C@](C)(OC)C[C@@H](C)C(=O)[C@H](C)[C@@H](O)[C@]1(C)O
inactive: Potency [1] | Potency [2] | Potency [3] | Potency [4] | Potency [5] | Potency [7] | Potency [8]

CCc1cc(C(N)=S)ccn1
inactive: Potency [1] | Potency [2] | Potency [3] | Potency [6] | Potency [11]
active: Potency [4] 14800 nM | Potency [5] 8330 nM | Potency [8] 8330 nM | Potency [9] 7430 nM

Clc1ccc(CCC(Cn2ccnc2)Sc2c(Cl)cccc2Cl)cc1 (centres undefined)
inactive: Potency [1] | Potency [2] | Potency [3] | Potency [4] | Potency [5] | Potency [7]

CC1(C)NC(=O)N(c2ccc([N+](=O)[O-])c(C(F)(F)F)c2)C1=O
inactive: Potency [1] | Potency [2] | Potency [3] | Potency [4] | Potency [5] | Potency [6] | Potency [8] | Potency [9] | Potency [11]

O=c1oc2cc(O)ccc2s1
inactive: Potency [1] | Potency [2] | Potency [3] | Potency [4] | Potency [5] | Potency [6] | Potency [11]

C[C@H]1[C@H](NC(=O)C(=NOC(C)(C)C(=O)O)c2csc(N)n2)C(=O)N1S(=O)(=O)O
inactive: Potency [1] | Potency [2] | Potency [3] | Potency [4] | Potency [5] | Potency [6] | Potency [8]

CCOc1cc2ncc(C#N)c(Nc3ccc(OCc4ccccn4)c(Cl)c3)c2cc1NC(=O)C=CCN(C)C
active: Potency [1] 526 nM | Potency [2] 935 nM | Potency [3] 332 nM | Potency [4] 590 nM | Potency [5] 1050 nM | Potency [6] 1050 nM | Potency [9] 296 nM
